Out of some 5,500 compounds screened, about 2,000 (36%) were called active. Inconclusive results (about 18%) are left out. Rule as the data show it: active = normalized growth mostly below about 0.91 (no sharp cut-off); inconclusive = no clear call, values can overlap the other calls; inactive = mostly above about 0.92. The list shows a part of the results.
Assay: chemical genetic growth profiling, strain panel (AID 1159580);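 also: tested at 20 µM; growth read once vehicle control cultures reached saturation at 30 °C; 1 = growth at the plate median or of vehicle wells; lower values mean less growth of the strain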
Conditions: S. cerevisiae deletion strains, growth OD

Measured: normalized growth

Cc1onc(-c2ccccc2)c1-c1ccc(S(N)(=O)=O)cc1
inactive: locus YAL013W, strain DEP1, stronger effect = lower value 0.995 | locus YAL021C, strain ccr4, stronger effect = lower value 1 | locus YAL026C, strain drs2, stronger effect = lower value 1.02 | locus YAL030W, strain snc1, stronger effect = lower value 1 | locus YBL061C, strain skt5, stronger effect = lower value 1 | locus YBR009C, strain hhf1, stronger effect = lower value 1.01 | locus YBR021W, strain FUR4, stronger effect = lower value 1 | locus YBR023C, strain chs3, stronger effect = lower value 1 | locus YBR171W, strain sec66, stronger effect = lower value 0.984 | locus YBR229C, strain ROT2, stronger effect = lower value 0.999 | locus YBR231C, strain swc5, stronger effect = lower value 1 | locus YBR279W, strain paf1, stronger effect = lower value 1 | locus YCL011C, strain gbp2, stronger effect = lower value 0.989 | locus YCL016C, strain dcc1, stronger effect = lower value 1.02 | locus YCL029C, strain bik1, stronger effect = lower value 0.995 | locus YCL061C, strain MRC1, stronger effect = lower value 0.993 | locus YCL069W, strain vba3, stronger effect = lower value 0.995 | locus YCR088W, strain abp1, stronger effect = lower value 0.996 | locus YDL005C, strain med2, stronger effect = lower value 0.996 | locus YDL035C, strain GPR1, stronger effect = lower value 1 | locus YDL040C, strain nat1, stronger effect = lower value 1 | locus YDL074C, strain BRE1, stronger effect = lower value 0.999 | locus YDL101C, strain DUN1, stronger effect = lower value 1 | locus YDL134C, strain PPH21, stronger effect = lower value 1.01 | locus YDL185W, strain tfp1, stronger effect = lower value 0.988 | locus YDL192W, strain arf1, stronger effect = lower value 0.997 | locus YDR001C, strain nth1, stronger effect = lower value 1.01 | locus YDR069C, strain doa4, stronger effect = lower value 1 | locus YDR101C, strain arx1, stronger effect = lower value 0.997 | locus YDR137W, strain rgp1, stronger effect = lower value 1.01 | locus YDR150W, strain NUM1, stronger effect = lower value 1.02 | locus YDR159W, strain sac3, stronger effect = lower value 1.01 | locus YDR162C, strain NBP2, stronger effect = lower value 0.993 | locus YDR195W, strain ref2 0.963 | locus YDR297W, strain sur2, stronger effect = lower value 1 | locus YDR318W, strain mcm21, stronger effect = lower value 0.998 | locus YDR334W, strain swr1, stronger effect = lower value 1.02 | locus YDR335W, strain msn5, stronger effect = lower value 0.997 | locus YDR388W, stronger effect = lower value 0.997 | locus YDR392W, strain spt3, stronger effect = lower value 1.01 | locus YDR502C, strain sam2, stronger effect = lower value 0.99 | locus YEL003W, strain gim4, stronger effect = lower value 1 | locus YEL037C, strain rad23, stronger effect = lower value 1 | locus YEL061C, strain CIN8 (second series), stronger effect = lower value 1.02 | locus YEL061C, strain CIN8, stronger effect = lower value 0.992 | locus YER015W, strain faa2, stronger effect = lower value 0.997 | locus YER016W, strain bim1, stronger effect = lower value 1.01 | locus YER110C, stronger effect = lower value 0.997 | locus YER111C, strain swi4, stronger effect = lower value 0.996 | locus YER155C, strain BEM2 (second series), stronger effect = lower value 1.01 | locus YER155C, strain BEM2, stronger effect = lower value 0.988 | locus YER167W, strain BCK2, stronger effect = lower value 1 | locus YFR010W, strain ubp6, stronger effect = lower value 0.999 | locus YGL078C, strain dbp3, stronger effect = lower value 0.995 | locus YGL086W, strain mad1, stronger effect = lower value 0.988 | locus YGL167C, strain pmr1, stronger effect = lower value 1.02 | locus YGL173C, strain kem1, stronger effect = lower value 1.01 | locus YGL227W, strain vid30, stronger effect = lower value 0.991 | locus YGL240W, strain doc1, stronger effect = lower value 1.01 | locus YGL248W, strain PDE1, stronger effect = lower value 1 | locus YGL253W, strain hxk2, stronger effect = lower value 0.999 | locus YGR078C, strain PAC10, stronger effect = lower value 0.989 | locus YGR135W, strain pre9, stronger effect = lower value 0.995 | locus YGR229C, strain SMI1, stronger effect = lower value 0.994 | locus YGR252W, strain gcn5, stronger effect = lower value 0.985 | locus YHR013C, strain ard1, stronger effect = lower value 1.01 | locus YHR027C, strain rpn1, stronger effect = lower value 1 | locus YHR030C, strain SLT2, stronger effect = lower value 1.01 | locus YHR079C, strain IRE1 (second series), stronger effect = lower value 0.998 | locus YHR094C, strain hxt1, stronger effect = lower value 0.995 | locus YHR129C, strain ARP1, stronger effect = lower value 1 | locus YHR142W, strain chs7, stronger effect = lower value 0.989 | locus YHR200W, strain rpn10, stronger effect = lower value 1 | locus YIL066C, strain RNR3, stronger effect = lower value 0.983 | locus YIL073C, strain SPO22, stronger effect = lower value 1.03 | locus YIL125W, strain kgd1, stronger effect = lower value 0.99 | locus YIR030C, strain dcg1, stronger effect = lower value 1 | locus YJL092W, strain hpr5, stronger effect = lower value 0.995 | locus YJL095W, strain BCK1 (second series), stronger effect = lower value 1.01 | locus YJL095W, strain BCK1, stronger effect = lower value 1.02 | locus YJL115W, strain asf1, stronger effect = lower value 0.998 | locus YJL129C, strain trk1, stronger effect = lower value 0.972 | locus YJL134W, strain LCB3, stronger effect = lower value 1 | locus YJL154C, strain vps35, stronger effect = lower value 1.01 | locus YJL164C, strain tpk1, stronger effect = lower value 1.01 | locus YJL166W, strain qcr8, stronger effect = lower value 1 | locus YJL168C, strain set2, stronger effect = lower value 0.998 | locus YJL187C, strain SWE1 (second series), stronger effect = lower value 1 | locus YJL187C, strain SWE1, stronger effect = lower value 0.996

— PubChem BioAssay AID1159580 (chemical genetic matrix, 2015)
